We go through 24 compounds from PubChem BioAssay (NCI).

About 83,000 compounds went through this panel and 20% of them were active in at least one assay; those are over-represented in the sample as a whole.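 Assay: single dose, 48 h. Readout: percent growth (0 = no net growth; negative = cell death). Active: <10.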 Calls of active or inactive are those of the source.

The assay concerns OVCAR-5 ovarian. The assay is described as follows: NCI-60 one-dose screen, 48 h (100 = growth as untreated, 0 = no growth, -100 = all killed). To be noted: 10 µM.
Regarding `CCCC(C)c1ccc(OCCCCCCN2CCNCC2)cc1` (centres undefined), the growth was 80.8% (inactive).

Turning to `Nc1cc(O)cc(O)c1`, the growth was 89.6% (inactive).

`CC(C)c1[nH]nc2c(NCc3ccc(-c4ccccn4)cc3)nc(SCCN)nc12`: the growth is 13.6% (inactive).

As for `CNC(=O)c1cc(Oc2ccc(NC(=O)Nc3ccc(Cl)c(OC4CCCCC4)c3)c(F)c2)ccn1`, the growth is 88.8% (inactive).

With `O=C(Nc1cccc(F)c1)Nc1cccc(Cl)c1`, the growth is 94.9% (inactive).

On to `CCCCCCOc1ccc(/C=C/C(=O)c2ccc(B(O)O)cc2)cc1`, for which the growth was 77.3% (inactive).

Consider `CC1(C)CC(OCCCC[P+](c2ccccc2)(c2ccccc2)c2ccccc2)CC(C)(C)N1O`, for which the growth was 18.2% (inactive).

In the case of `COc1c(C)c(C)c(OC)c2c1[nH]c(=O)c1c3cccnc3cn21`, the growth was 122% (inactive).

Turning to `CC1(C)CCc2cc(-c3ccn(S(=O)(=O)c4ccc(Cl)cc4)n3)ccc2O1`, the growth was 101% (inactive).

For `O=C(NC1CCCC1)c1ccc(N2CCC(NCc3cccc(C(F)(F)F)c3)CC2)cc1`, the growth was 94.2% (inactive).

With `CC1=CC2OC34COC3CC(OC(=O)C(F)(F)F)C4(C)C2(C)CC1` (centres undefined), the growth was 101% (inactive).

Consider `CCCCCCCCCCN=C(c1ccc(N(C)C)cc1)c1ccc(N(C)C)cc1`, for which the growth is 71.5% (inactive).

`Nc1ccccc1NC(=O)CCCCCCC(=O)Nc1ccc2c(c1)/C(=C/c1ccc[nH]1)C(=O)N2`: the growth is 67% (inactive).

Turning to `Cc1nnc2c3nnc(-c4ccc(Cl)cc4)n3c3ccccc3n12`, the growth was 100% (inactive).

Consider `CCC(CCNc1cc(OC)cc2cccnc12)CN1C(=O)c2ccccc2C1=O` (centres undefined), for which the growth is 111% (inactive).

With `COc1ccc(C(=O)c2sc3nc(-c4cccs4)ccc3c2N)cc1OC`, the growth was 82.2% (inactive).

Take `O=C/C=C/c1ccc([N+](=O)[O-])cc1Cl`: the growth was 115% (inactive).

Consider `C/C(=N\NC(=O)c1sc(=S)n(C)c1N)c1cc2ccccc2o1`, for which the growth was 74.1% (inactive).

As for `Cc1ccc(-c2cc(C(=O)Nc3ccc(S(=O)(=O)N4CCCCC4)cc3)[nH]n2)c(O)c1`, the growth was 73.8% (inactive).

Consider `CC(=O)OC1Oc2ccccc2-c2oc(=O)c(-c3ccc(F)cc3)cc21` (centres undefined), for which the growth is 104% (inactive).

With `CCOC(=O)c1c(O)c2cc(-c3ccccc3)nc(OCC)c2c(=O)n1C`, the growth was 104% (inactive).

As for `COc1ccc(-c2nnc(SCC(=O)c3ccccc3)o2)cc1`, the growth is 100% (inactive).

In the case of `CC(=O)Oc1c(C)c(C)c2c(c1C)CCC(C)(CC(=O)OCCCCCCCCCCC[P+](c1ccccc1)(c1ccccc1)c1ccccc1)O2` (centres undefined), the growth was -37.4% (active).

Take `Cc1ccccc1[P+](Cc1ccccc1)(c1ccccc1)c1ccccc1`: the growth is 52% (inactive).
